Screening data deposited in PubChem BioAssay by National Center for Advancing Translational Sciences (NCATS).
Rows were chosen to be rich in hits. Some 0.64% of all compounds tested hit in one or more screens of this group.
TR SRC2 fluor cs = counter-screen for TRb-SRC2 inhibitors: fluorescence interference. TRb/SRC2 Texas Red total fluorescence interference. Potency, µM (titrated, usually from 106 µM), for the others: top-dose fluorescence change, negative = quenching. 280,000 tested, 0.29% active. AID 1479; active = well fitted curve in either direction with a large enough effect; inconclusive = small, poorly fitted or top-dose-only effect
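Human TRβ ligand-binding domain (0.6 uM) and Texas Red SRC2 peptide (20 nM) in Tris buffer with 1 uM T3 and 5% DMSO were incubated with pinned compound for 5 hr at ambient temperature. Total fluorescence was computed as S + 2P (555/632 nm).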
RECQ1 inh-1 = blocks DNA unwinding by human RECQ1 | P46063 | RECQ1 DNA unwinding, red fluorescence kinetic read | Potency, µM (titrated, usually from 57.3 µM), without a hit: at the highest dose activity, negative = inhibition, most hits filed as inhibitors | 240,000 tested, 0.54% active;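 also: plate controls were vehicle for no effect and no enzyme for full effect; nearly all actives have a fitted effect of over 30% in size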
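50 nM RECQ1T1 preincubated 15 min with compound in Tris pH 8.0 buffer with MgCl2, DTT, Tween-20 and 2.5 ug/ml poly(dI-dC); started with 200 nM TAMRA/BHQ-2 forked duplex and 2 mM ATP. Unwinding read as fluorescence (525/598 nm), two reads 2 h apart.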
BLM helicase inh = blocks DNA unwinding by human BLM helicase. Potency, µM (doses to about 56.1 µM), for the others: at the highest dose activity change, negative = inhibition, actives largely listed as inhibitors. recombinant BLM DNA unwinding, fluorescence dequenching. 350,000 tested, 0.2% active. P54132. AID 2528;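 also: plate controls were vehicle for no effect and no enzyme for full effect; nearly all actives have a fitted effect of over 35% in size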
TRb-SRC2 inh = TRbeta-SRC2 interaction inhibition; TRbeta-SRC2 peptide binding, fluorescence polarization; receptor liganded with 1 µM T3; Potency, µM (highest dose often 106 µM), for inactives: top-dose activity change, negative = inhibition, usual class: inhibitors; P10828; 280,000 tested, 0.065% active; AID 1469;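 also: plate controls were bound peptide for no effect and peptide without receptor for full effect; nearly all actives have a fitted effect of over 50% in size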
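Fluorescence polarization of 20 nM Texas Red SRC2 peptide (20-aa NR interaction domain) bound to 0.6 uM human TRb ligand-binding domain, with 1 uM T3, after 5 hr at ambient temperature; inhibition seen as decreased polarization.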
RECQ1 conf = confirmation of human RECQ1 helicase inhibitors | shares compounds with RECQ1 inh-1 | RECQ1 helicase DNA unwinding, fluorescence | Potency, µM (series often up to 229 µM), inactives show top-dose activity change, negative = inhibition, actives largely listed as inhibitors | 610 tested, 28% active | AID 2708; also: nearly all actives have a fitted effect of over 45% in size
ADP FP counter = displaces ADP in a fluorescence polarization counter-screen for RECQ1 hits; shares compounds with RECQ1 inh-1; ADP fluorescence polarization displacement counterscreen; Potency, µM (highest dose often 228 µM), without a hit: top-dose activity change, negative = inhibition, actives largely listed as inhibitors; 530 tested, 27% active; also: nearly all actives have a fitted effect of over 45% in size
RECQ1 inh-2 = blocks human RECQ1 DNA unwinding; shares compounds with RECQ1 inh-1; recombinant RECQ1 DNA unwinding, red fluorescence; AID 504841; Potency, µM (series often up to 119 µM), for inactives: at the highest dose activity, negative = inhibition, most hits filed as inhibitors; 1,100 tested, 15% active; also: nearly all actives have a fitted effect of over 50% in size
An asterisk follows results filed as active; [ ] = dose if it differs, or a comment. Unless noted, calls follow the shape of the dose curve; as a rule, active = well fitted curve in the direction sought with a large enough effect; inconclusive = small, poorly fitted or top-dose-only effect, or another doubt; inactive = no such curve, though single readings can be large; an effect the other way counts as inactive or inconclusive. Unless noted, % is scaled to controls: 0 for no effect and ±100 for the full control effect; potency is read from the fitted curve at half-maximal effect.

What do the screens show for `Cc1ccccc1CNC(=O)C(=O)NCC(c1ccco1)S(=O)(=O)c1ccc(F)cc1` (centres undefined)?
TR SRC2 fluor cs: -1%; BLM helicase inh: -2%; TRb-SRC2 inh: 4%

Results for CCOC(=O)Cc1c(C)nc2c(-c3ccc(OC)c(OC)c3)c(C)nn2c1C ?
TR SRC2 fluor cs: -9%; BLM helicase inh: 3%; TRb-SRC2 inh: 0%

What do the screens show for `Cc1ccc(C(=O)c2cc([N+](=O)[O-])ccc2N2CCCCC2)c(C)c1`?
TR SRC2 fluor cs: 1%; RECQ1 inh-1: 1.6µM*; BLM helicase inh: -5%; TRb-SRC2 inh: -2%; RECQ1 inh-2: -14%

How did COc1ccc(Nc2ccc(OC)cc2)cc1 do in these assays?
TR SRC2 fluor cs: 12%; RECQ1 inh-1: 5.6µM*; BLM helicase inh: -6%; TRb-SRC2 inh: inconclusive; RECQ1 conf: inconclusive; ADP FP counter: 20µM*; RECQ1 inh-2: -25%

How did CO/N=C(/C(=O)N[C@@H]1C(=O)N2C(C(=O)O)=CCS[C@H]12)c1csc(N)n1 do in these assays?
BLM helicase inh: -6%

What do the screens show for `COc1ccc2nc(-c3ccco3)c(-c3ccco3)nc2c1`?
TR SRC2 fluor cs: inconclusive; RECQ1 inh-1: inconclusive; BLM helicase inh: 13µM*; TRb-SRC2 inh: 3%; RECQ1 inh-2: 2%

What do the screens show for `CC(C)CNC(=O)COC(=O)c1c2c(nc3ccccc13)/C(=C/c1cccs1)CC2`?
TR SRC2 fluor cs: -3%; RECQ1 inh-1: -18%; BLM helicase inh: -16%; TRb-SRC2 inh: 1%

How did COc1ncc2nc(-c3ccc(F)cc3)c(=O)n(Cc3cccs3)c2n1 do in these assays?
RECQ1 inh-1: inactive; BLM helicase inh: 1%

What do the screens show for `CN(C)C(=O)c1ccc(-c2ccc3ncnc(N4CCNCC4)c3c2)cc1`?
RECQ1 inh-1: -3%; BLM helicase inh: -6%

How did CCCCCCC(=O)O do in these assays?
TR SRC2 fluor cs: -1%; RECQ1 inh-1: -1%; TRb-SRC2 inh: -8%

What do the screens show for `CCOC(=O)N1CCC(NC(=O)c2cccc3c2C(=O)N(c2ccc(OC)cc2)C3)CC1`?
TR SRC2 fluor cs: -4%; RECQ1 inh-1: 11µM*; BLM helicase inh: inconclusive; TRb-SRC2 inh: -12%; RECQ1 conf: 14µM*; ADP FP counter: 6%[91.9 µM]

Results for Cc1ccc2nc(NC(=O)C3CCN(S(=O)(=O)c4cc([N+](=O)[O-])ccc4Cl)CC3)sc2c1 ?
TR SRC2 fluor cs: -14%; RECQ1 inh-1: 32µM*; BLM helicase inh: -13%; TRb-SRC2 inh: 9%; RECQ1 inh-2: inconclusive

How did COc1ccc(Nc2cc(C)c3cc(NC(=O)c4cc(OC)cc(OC)c4)ccc3n2)cc1 do in these assays?
TR SRC2 fluor cs: -9%; BLM helicase inh: -11%; TRb-SRC2 inh: 8%

Results for Cc1[nH]n(-c2ccccc2)c(=O)c1Sc1ccc(Cl)cc1 ?
TR SRC2 fluor cs: -4%; RECQ1 inh-1: -11%; BLM helicase inh: -3%; TRb-SRC2 inh: -16%

Results for CCCCNS(=O)(=O)c1ccccc1 ?
TR SRC2 fluor cs: -3%[201 µM]; TRb-SRC2 inh: -3%[201 µM]

How did O=C(CNS(=O)(=O)c1ccc2ccccc2c1)OCC(=O)c1ccc(Br)s1 do in these assays?
TR SRC2 fluor cs: 1%; RECQ1 inh-1: -5%; BLM helicase inh: 1%; TRb-SRC2 inh: 7%

What do the screens show for `CNC1CC(N)[C@H](O)[C@@H](O[C@@H]2OC(CO)C3OC4(OC(C(N)CO)C(O)C(O)C4O)O[C@@H]3[C@H]2O)C1O` (some centres undefined)?
TR SRC2 fluor cs: -3%; RECQ1 inh-1: -14%; BLM helicase inh: -7%; TRb-SRC2 inh: -1%

Results for O=C1CSC(=S)N1/N=C/c1ccc(O)c(O)c1O ?
TR SRC2 fluor cs: -16%; RECQ1 inh-1: 2.2µM*; BLM helicase inh: inconclusive; TRb-SRC2 inh: 12%; RECQ1 conf: inconclusive

Results for CCCC(=O)Nc1nnc(SCc2cc(=O)c3cc(C)ccc3[nH]2)s1 ?
TR SRC2 fluor cs: -1%; BLM helicase inh: -3%; TRb-SRC2 inh: -1%

What do the screens show for `Cc1onc(-c2ccccc2Cl)c1C(=O)NCc1ccco1`?
TR SRC2 fluor cs: -17%; RECQ1 inh-1: 20µM*; BLM helicase inh: -26%; TRb-SRC2 inh: -7%; RECQ1 conf: 40µM*; ADP FP counter: 45µM*; RECQ1 inh-2: 1%

How did CCOC(=O)c1ccccc1NC(=O)c1sc2nc3n(c(=O)c2c1C)CCCC3 do in these assays?
TR SRC2 fluor cs: 8%; BLM helicase inh: -11%; TRb-SRC2 inh: 2%

Results for N#CC1=C(N)OC2=C(CN(Cc3ccccc3)C/C2=C\c2cccnc2)C1c1cccnc1 (centres undefined) ?
TR SRC2 fluor cs: inconclusive; RECQ1 inh-1: 8%; BLM helicase inh: -1%; TRb-SRC2 inh: inconclusive

Results for Nc1nn2cc(-c3ccc(Br)cc3)nc2c2ccccc12 ?
TR SRC2 fluor cs: -4%; RECQ1 inh-1: inconclusive; BLM helicase inh: -13%; TRb-SRC2 inh: 17%; RECQ1 inh-2: inconclusive

What do the screens show for `Cc1cc2nc3c(=O)[nH]c(=O)nc-3n(C)c2cc1C=O`?
TR SRC2 fluor cs: 1%; RECQ1 inh-1: 3.2µM*; BLM helicase inh: 16µM*; TRb-SRC2 inh: 1%; RECQ1 conf: active; ADP FP counter: 6.3µM*

How did COc1ccc(-n2c(=O)c(-c3cccs3)nc3cnc(N4CCNCC4)nc32)cc1 do in these assays?
RECQ1 inh-1: inconclusive; BLM helicase inh: -21%; RECQ1 inh-2: -27%

What do the screens show for `COc1ccc(Cl)cc1NC(=O)CN(C)CC(=O)Nc1ccc(C)cc1Br`?
TR SRC2 fluor cs: 1%; RECQ1 inh-1: 35µM*; BLM helicase inh: -8%; TRb-SRC2 inh: 7%; RECQ1 inh-2: -19%
